# Assay results taken from article PMC7862700, “An all-to-all approach to the identification of sequence-specific readers for epigenetic DNA modifications on cytosine”.
# Tests used:
# Assay in all cases: DAPPL (digital affinity profiling via proximity ligation, sequencing); 10 mM Tris-HCl pH 7.5, 50 mM NaCl, 1 mM DTT, 4% glycerol, room temperature, 30 min; GST-TFs on glutathione beads, 16-mer random dsDNA library, 0.1% formaldehyde crosslink after washing; high values mean tight binding
# HSF1 = HSF1 (Homo sapiens, UniProt Q00613 1-529); settings: protein: recombinant; tags: N-terminal GST; chain copies: 3; dsDNA, one strand shown
# Method in brief: (§1)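 Binding signal is each hexamer's read frequency for a factor divided by its frequency in the tag-only sample. The factors were GST-fused human transcription factors from yeast, captured on glutathione beads, DNA-barcoded and pooled with that sample. Pools were incubated with 200 nmole of a random double-stranded 16-mer DNA library in Tris/NaCl/DTT/glycerol buffer at room temperature for 30 min, then washed, crosslinked with 0.1% formaldehyde, proximity-ligated with BsaI/T4 ligase (1 h, 37 °C), PCR-amplified and sequenced on an Illumina NextSeq500.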
# ELK1 = biological target: T1, ELK1 (Homo sapiens, UniProt P19419 1-428); settings: protein: recombinant; tags: N-terminal GST; dsDNA, one strand shown
# T1 sequence: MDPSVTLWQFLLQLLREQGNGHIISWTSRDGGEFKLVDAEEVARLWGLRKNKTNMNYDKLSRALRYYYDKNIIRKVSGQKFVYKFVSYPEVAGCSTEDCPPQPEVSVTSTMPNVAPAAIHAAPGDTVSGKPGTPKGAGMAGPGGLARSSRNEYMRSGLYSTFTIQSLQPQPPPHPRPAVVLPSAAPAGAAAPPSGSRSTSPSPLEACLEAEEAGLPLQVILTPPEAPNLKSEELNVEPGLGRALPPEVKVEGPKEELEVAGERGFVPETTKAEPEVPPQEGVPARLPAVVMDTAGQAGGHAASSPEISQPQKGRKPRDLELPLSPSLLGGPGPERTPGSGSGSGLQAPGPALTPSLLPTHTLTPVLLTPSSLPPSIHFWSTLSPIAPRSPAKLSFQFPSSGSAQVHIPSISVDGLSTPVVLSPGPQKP
# Method in brief: as §1
# GABPA = biological target: T2, GABPA (Homo sapiens, UniProt Q06546 1-454); settings: protein: recombinant; tags: N-terminal GST; dsDNA, one strand shown
# T2 sequence: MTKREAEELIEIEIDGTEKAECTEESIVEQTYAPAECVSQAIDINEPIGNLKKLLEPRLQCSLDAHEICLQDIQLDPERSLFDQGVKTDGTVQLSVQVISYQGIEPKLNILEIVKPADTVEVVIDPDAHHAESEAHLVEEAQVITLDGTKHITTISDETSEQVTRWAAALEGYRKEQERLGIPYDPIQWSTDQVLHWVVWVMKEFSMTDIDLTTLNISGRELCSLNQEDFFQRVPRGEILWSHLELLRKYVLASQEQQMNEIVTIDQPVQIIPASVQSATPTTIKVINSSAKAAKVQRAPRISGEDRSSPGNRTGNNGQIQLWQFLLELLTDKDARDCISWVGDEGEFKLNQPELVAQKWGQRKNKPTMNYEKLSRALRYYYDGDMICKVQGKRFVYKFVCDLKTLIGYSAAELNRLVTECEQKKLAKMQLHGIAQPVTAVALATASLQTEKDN
# Method in brief: as §1
# ELF1 = ELF1 (Homo sapiens, UniProt P32519 1-619); settings: protein: recombinant; tags: N-terminal GST; dsDNA, one strand shown
# Method in brief: as §1
# EHF = biological target: T3, EHF (Homo sapiens, UniProt Q9NZC4 1-300); settings: protein: recombinant; tags: N-terminal GST; dsDNA, one strand shown
# T3 sequence: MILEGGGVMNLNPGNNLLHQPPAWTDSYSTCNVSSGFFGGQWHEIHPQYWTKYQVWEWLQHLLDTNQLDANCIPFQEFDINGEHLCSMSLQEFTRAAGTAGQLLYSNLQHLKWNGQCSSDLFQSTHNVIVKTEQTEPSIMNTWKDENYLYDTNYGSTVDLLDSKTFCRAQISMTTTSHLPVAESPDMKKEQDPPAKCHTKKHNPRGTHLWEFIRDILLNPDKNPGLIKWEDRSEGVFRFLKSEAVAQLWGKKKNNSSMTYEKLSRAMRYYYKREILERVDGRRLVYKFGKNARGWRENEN
# Method in brief: as §1
# FEV = biological target: T4, FEV (Homo sapiens, UniProt Q99581 1-238); settings: protein: recombinant; tags: N-terminal GST; dsDNA, one strand shown
# T4 sequence: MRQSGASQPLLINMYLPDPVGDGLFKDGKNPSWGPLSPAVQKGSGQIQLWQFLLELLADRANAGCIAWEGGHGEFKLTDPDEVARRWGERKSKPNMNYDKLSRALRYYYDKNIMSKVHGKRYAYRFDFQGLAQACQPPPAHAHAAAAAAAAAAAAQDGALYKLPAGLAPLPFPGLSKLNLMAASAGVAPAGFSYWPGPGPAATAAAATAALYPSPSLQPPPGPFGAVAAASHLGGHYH
# Method in brief: as §1
# SPIC = biological target: T5, SPIC (Homo sapiens, UniProt Q8N5J4 1-248); settings: protein: recombinant; tags: N-terminal GST; dsDNA, one strand shown
# T5 sequence: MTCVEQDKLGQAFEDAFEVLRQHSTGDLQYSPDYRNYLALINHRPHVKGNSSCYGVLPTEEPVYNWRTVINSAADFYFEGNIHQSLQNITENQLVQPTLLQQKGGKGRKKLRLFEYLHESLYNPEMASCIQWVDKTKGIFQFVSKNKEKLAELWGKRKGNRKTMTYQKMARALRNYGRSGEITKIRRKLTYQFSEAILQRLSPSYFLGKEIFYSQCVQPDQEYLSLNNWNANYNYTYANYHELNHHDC
# Method in brief: as §1
# ELF4 = ELF4 (Homo sapiens, UniProt Q99607 1-663); settings: protein: recombinant; tags: N-terminal GST; dsDNA, one strand shown
# Method in brief: as §1
# ETV2 = biological target: T6, ETV2 (Homo sapiens, UniProt O00321 1-342); settings: protein: recombinant; tags: N-terminal GST; dsDNA, one strand shown
# T6 sequence: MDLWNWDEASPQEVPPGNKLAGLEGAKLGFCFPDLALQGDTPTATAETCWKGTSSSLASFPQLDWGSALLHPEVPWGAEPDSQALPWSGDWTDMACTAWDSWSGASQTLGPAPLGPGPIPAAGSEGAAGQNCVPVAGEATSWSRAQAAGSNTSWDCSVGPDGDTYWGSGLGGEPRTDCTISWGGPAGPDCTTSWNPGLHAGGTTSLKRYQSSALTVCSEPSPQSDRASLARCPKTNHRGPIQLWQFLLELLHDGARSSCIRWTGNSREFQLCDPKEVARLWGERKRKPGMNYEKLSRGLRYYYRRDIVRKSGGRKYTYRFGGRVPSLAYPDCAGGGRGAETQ
# Method in brief: as §1
# ELF3 = biological target: T7, ELF3 (Homo sapiens, UniProt P78545 1-371); settings: protein: recombinant; tags: N-terminal GST; dsDNA, one strand shown
# T7 sequence: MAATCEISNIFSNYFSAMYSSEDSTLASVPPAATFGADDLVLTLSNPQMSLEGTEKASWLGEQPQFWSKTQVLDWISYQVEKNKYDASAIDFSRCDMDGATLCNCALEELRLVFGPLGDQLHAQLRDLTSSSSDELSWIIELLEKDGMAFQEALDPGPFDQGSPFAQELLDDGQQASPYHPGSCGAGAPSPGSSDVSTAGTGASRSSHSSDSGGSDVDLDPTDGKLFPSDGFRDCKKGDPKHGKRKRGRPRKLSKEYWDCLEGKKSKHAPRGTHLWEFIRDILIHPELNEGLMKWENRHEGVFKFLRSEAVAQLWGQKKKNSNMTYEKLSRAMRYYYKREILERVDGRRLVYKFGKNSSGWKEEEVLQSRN
# Method in brief: as §1
# ETV1 = ETV1 (Homo sapiens, UniProt P50549 1-477); settings: protein: recombinant; tags: N-terminal GST; dsDNA, one strand shown
# Method in brief: as §1
# ETV3 = biological target: T8, ETV3 (Homo sapiens, UniProt P41162-2 1-143); settings: protein: recombinant; tags: N-terminal GST; dsDNA, one strand shown
# T8 sequence: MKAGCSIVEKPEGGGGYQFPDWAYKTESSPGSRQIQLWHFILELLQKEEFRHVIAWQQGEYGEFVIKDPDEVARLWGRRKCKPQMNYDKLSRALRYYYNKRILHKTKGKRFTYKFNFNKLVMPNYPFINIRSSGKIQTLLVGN
# Method in brief: as §1
# Sequence of HSF1 (Q00613 whole entry, the tested form may be a part): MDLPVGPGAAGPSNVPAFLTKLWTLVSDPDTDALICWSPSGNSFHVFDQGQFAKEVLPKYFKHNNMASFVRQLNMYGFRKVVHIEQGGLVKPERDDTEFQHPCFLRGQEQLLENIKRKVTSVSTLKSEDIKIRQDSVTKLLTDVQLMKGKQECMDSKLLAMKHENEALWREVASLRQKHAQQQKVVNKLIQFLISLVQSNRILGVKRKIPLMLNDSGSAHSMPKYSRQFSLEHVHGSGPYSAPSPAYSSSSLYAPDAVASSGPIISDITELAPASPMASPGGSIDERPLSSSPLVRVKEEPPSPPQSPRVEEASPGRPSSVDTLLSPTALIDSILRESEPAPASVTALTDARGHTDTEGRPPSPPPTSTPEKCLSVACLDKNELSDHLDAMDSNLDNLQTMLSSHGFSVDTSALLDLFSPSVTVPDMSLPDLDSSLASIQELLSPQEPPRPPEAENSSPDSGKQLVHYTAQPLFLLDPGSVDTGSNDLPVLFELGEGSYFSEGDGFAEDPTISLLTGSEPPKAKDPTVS
# Sequence of ELF1 (P32519 whole entry): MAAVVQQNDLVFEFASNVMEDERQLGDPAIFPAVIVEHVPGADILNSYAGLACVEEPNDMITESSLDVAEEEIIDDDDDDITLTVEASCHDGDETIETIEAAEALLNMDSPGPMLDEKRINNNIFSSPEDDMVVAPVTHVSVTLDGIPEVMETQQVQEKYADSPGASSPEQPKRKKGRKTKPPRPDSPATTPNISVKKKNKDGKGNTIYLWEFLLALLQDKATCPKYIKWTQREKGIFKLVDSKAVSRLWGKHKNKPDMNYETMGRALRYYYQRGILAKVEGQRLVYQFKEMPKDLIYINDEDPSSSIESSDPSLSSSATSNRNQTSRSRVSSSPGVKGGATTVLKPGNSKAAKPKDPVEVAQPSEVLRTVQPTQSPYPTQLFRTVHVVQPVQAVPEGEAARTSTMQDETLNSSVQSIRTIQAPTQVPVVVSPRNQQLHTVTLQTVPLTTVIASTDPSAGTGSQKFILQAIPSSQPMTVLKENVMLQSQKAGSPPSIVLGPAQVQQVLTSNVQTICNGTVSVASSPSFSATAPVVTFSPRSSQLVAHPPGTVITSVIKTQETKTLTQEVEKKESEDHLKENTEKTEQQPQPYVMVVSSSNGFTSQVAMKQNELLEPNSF
# Sequence of ELF4 (Q99607 whole entry): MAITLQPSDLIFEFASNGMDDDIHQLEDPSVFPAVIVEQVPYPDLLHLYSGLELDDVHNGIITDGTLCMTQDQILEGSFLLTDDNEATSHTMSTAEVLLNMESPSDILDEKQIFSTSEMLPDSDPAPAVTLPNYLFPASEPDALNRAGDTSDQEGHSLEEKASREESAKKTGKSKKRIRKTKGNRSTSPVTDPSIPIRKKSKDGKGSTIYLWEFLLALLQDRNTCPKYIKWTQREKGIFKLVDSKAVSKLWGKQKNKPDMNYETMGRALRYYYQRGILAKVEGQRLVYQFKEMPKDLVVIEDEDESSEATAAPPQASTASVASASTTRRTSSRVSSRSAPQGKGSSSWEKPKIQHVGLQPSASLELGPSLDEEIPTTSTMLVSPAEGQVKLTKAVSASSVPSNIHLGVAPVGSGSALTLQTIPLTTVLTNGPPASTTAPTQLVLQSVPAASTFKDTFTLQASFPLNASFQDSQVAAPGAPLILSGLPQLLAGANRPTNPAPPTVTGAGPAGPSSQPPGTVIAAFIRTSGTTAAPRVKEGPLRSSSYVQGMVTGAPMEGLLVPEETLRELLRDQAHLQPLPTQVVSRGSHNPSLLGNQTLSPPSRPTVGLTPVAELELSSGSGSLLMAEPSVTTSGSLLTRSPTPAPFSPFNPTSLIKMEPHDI
# Sequence of ETV1 (P50549 whole entry): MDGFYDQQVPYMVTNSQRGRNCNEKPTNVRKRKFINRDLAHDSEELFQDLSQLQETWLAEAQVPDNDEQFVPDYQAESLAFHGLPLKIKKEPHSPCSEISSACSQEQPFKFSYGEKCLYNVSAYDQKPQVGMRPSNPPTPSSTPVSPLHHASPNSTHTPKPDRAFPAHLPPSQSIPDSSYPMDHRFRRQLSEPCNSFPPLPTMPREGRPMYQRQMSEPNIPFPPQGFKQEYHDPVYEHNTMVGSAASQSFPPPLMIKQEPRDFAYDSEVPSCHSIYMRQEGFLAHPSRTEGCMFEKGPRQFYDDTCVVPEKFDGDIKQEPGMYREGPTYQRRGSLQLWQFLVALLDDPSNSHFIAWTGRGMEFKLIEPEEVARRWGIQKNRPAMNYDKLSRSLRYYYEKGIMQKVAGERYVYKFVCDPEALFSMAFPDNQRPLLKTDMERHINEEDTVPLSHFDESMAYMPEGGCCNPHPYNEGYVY
sequence,measurement,setting,value
TCGCGA,binding signal,HSF1,"1.59 fold enrichment (6-mer frequency, TF over GST control)"
CAGACT,binding signal,ELK1,"1.01 fold enrichment (6-mer frequency, TF over GST control)"
same,binding signal,GABPA,"1.06 fold enrichment (6-mer frequency, TF over GST control)"
same,binding signal,ELF1,"1.02 fold enrichment (6-mer frequency, TF over GST control)"
same,binding signal,EHF,"1.05 fold enrichment (6-mer frequency, TF over GST control)"
same,binding signal,FEV,"1 fold enrichment (6-mer frequency, TF over GST control)"
same,binding signal,HSF1,"1.06 fold enrichment (6-mer frequency, TF over GST control)"
same,binding signal,SPIC,"1.05 fold enrichment (6-mer frequency, TF over GST control)"
same,binding signal,ELF4,"1.07 fold enrichment (6-mer frequency, TF over GST control)"
same,binding signal,ETV2,"1.04 fold enrichment (6-mer frequency, TF over GST control)"
same,binding signal,ELF3,"1.04 fold enrichment (6-mer frequency, TF over GST control)"
same,binding signal,ETV1,"1.05 fold enrichment (6-mer frequency, TF over GST control)"
same,binding signal,ETV3,"1.01 fold enrichment (6-mer frequency, TF over GST control)"
